Screens: PubChem, Broad Institute
A selection: hits, their analogues and other compounds. The true share with any hit is near 2.7%.
Env fusion inh = inhibitors of HIV-1 Env-driven cell-cell fusion, primary screen, HeLa-JRFL effector, CEM21 target cells, luciferase | AID 651610, 2012 | inhibition, % at 12.3 µM | 1.1% of 360,000 active;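 active means mean replicate inhibition score of at least 50 and every replicate individually at or above 50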
F508del corr = F508del CFTR correction, initial screen, CFBE line, single point. AID 720511, 2013. CFBE cells, YFP halide quenching; stimulated with forskolin plus potentiator P3; % fluorescence drop versus neutral controls. activity (quench increase), % at 7.58 µM. 0.36% of 350,000 active;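 active means mean added fluorescence quench of at least 8% versus neutral control, with both replicates also reaching 8%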;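 further: cells transiently co-express mutant CFTR-F508del with the halide-sensitive YFP; corrector assay measuring rescue of mutant channel to the surface after 24 h compound exposure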
MITF act = activators of MITF-driven TRPM1 promoter reporter, primary screen, cell-based, SK-MEL-5, luciferase, single point | SK-MEL-5 TRPM1-promoter luciferase, 24 h; % of positive control, neutral wells = 0 | activation, % at 12.5 µM | 0.75% of 300,000 active | AID 588334, 2011;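 active means mean activation of at least 80% with every replicate also reaching 80%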
Wnt act = Wnt/beta-catenin pathway activators, primary screen, cell-based, plate reader, single point. Wnt/beta-catenin reporter cell assay, activator. activation, % at 9.35 µM. 1.2% of 300,000 active. AID 743398, 2014; in the data active means activation above about 30%, passing the limit was not always enough
INS-1E GSIS act = GLuc luminescence reporter in INS-1E cells, primary screen for activators of glucose-dependent secretion of insulin; 0.61% of 370,000 active; INS-1E GLuc reporter insulin secretion, 2-3 h; activation, % at 16.6 µM; AID 743287, 2014;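 active means lowest replicate activation of at least 40%, so every replicate reaches that level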
A number is an active result; n = inactive; x = no result given; [ ] = remark or other dose.

SMILES	Env fusion inh	F508del corr	MITF act	Wnt act	INS-1E GSIS act
O=C(CCN1CCOCC1)c1ccc(N2CCCCC2)cc1	n	n	n	n	51
C[C@@H]1CCCCO[C@@H](CN(C)CC2CC2)[C@@H](C)CN([C@H](C)CO)C(=O)c2cc(NC(=O)Cc3ccccc3)ccc2O1	n	n	x	x	n
CCn1cnc2cc(NCc3ccc(Cl)cc3)ccc21	n	n	n	34	n
COc1ccc(S(=O)(=O)N(C)C[C@H]2OCc3ccccc3-c3ccccc3C(=O)N([C@H](C)CO)C[C@@H]2C)cc1	x	n	x	x	n
Cc1cc(Cl)ccc1OCc1cn2cccnc2n1	n	n	83	n	n
COc1cc2nc(NC(=O)c3ccccc3)sc(=O)c2cc1OC	59	n	n	n	n
Cc1ccccc1CN1C(=O)CN(S(C)(=O)=O)CC1(C)C(=O)NCc1ccccc1 (stereo not given)	n	n	x	n	n
COc1ccc(C(=O)Nc2nc3ccccc3s2)c(OC)c1	79	n	x	n	n
CC(C)C(=O)Nc1nc(-c2ccc(S(=O)(=O)N3CCOCC3)cc2)cs1	n	n	n	n	n
COc1ccc(S(=O)(=O)N(C)C[C@H]2OCCCC[C@H](C)Oc3ccc(NC(=O)C4CCCCC4)cc3C(=O)N([C@H](C)CO)C[C@H]2C)cc1	n	n	x	x	n
CC(C)(C)c1ccc(C(=O)NCc2ccc(Cl)cc2)cc1	n	x	n	n	n
CC(NC(=O)c1sc2ccccc2c1Cl)C1CCCO1 (stereo not given)	n	x	126.5	n	n
COCCCNC(=O)C(=O)NCC(c1ccco1)N1CCN(c2ccc(OC)cc2)CC1 (stereo not given)	n	n	n	n	49.6
C[C@H](CO)N1C[C@H](C)[C@H](CN(C)Cc2ccc(Cl)c(Cl)c2)Oc2c(NC(=O)c3ccncc3)cccc2C1=O	n	n	x	x	n
Cc1ncc(N=Nc2ccc(F)cc2)c(-c2ccc(Cl)cc2)n1	x	x	n	n	59
Cc1ccc(O)c(N=CC2=C(O)c3ccccc3C2=O)c1	n	x	n	117	x
C[C@@H]1CN([C@H](C)CO)C(=O)c2cc(NC(=O)CCC(F)(F)F)ccc2O[C@H]1CN(C)C	x	n	x	x	n
C=C(C)Cn1c(SCC#N)nc2ccccc2c1=O	x	x	n	x	x
COc1ccccc1-c1cc(NC=O)c2ncc(-c3cccc(C(C)=O)c3)n2c1	66.5	n	x	n	x
CC1C(=O)N(Cc2cn(CCC3OCCCO3)nn2)CCS(=O)(=O)N1Cc1ccc(-c2ccc(F)cc2)cc1 (stereo not given)	x	n	x	n	n
Cc1ccc(S(=O)(=O)N(C)C[C@@H]2Oc3ccc(NC(=O)CCN4CCOCC4)cc3C(=O)N([C@H](C)CO)C[C@@H]2C)cc1	x	n	x	x	n
COC(=O)c1cc(NC2c3ncccc3C(=O)N2Cc2ccccc2)cc(C(=O)OC)c1 (stereo not given)	x	n	n	n	n
CC(C)(C)n1ncc2c(=O)n(CC(=O)c3ccccc3)cnc21	x	x	96	x	x
O=C(NC1CCCCC1)c1cccnc1Sc1ccccc1	n	n	n	n	62
COc1cccc(NC(=O)/C=C/c2ccco2)c1	n	n	n	68	n
SMILES	Env fusion inh	F508del corr	MITF act	Wnt act	INS-1E GSIS act
C[C@H](O)C#Cc1cnc2c(c1)C(=O)N([C@H](C)CO)C[C@@H](C)[C@H](CN(C)C(=O)c1ccncc1)O2	n	n	x	x	n
Cn1cccc1C(=O)Nc1ccc(N2CCOCC2)cc1	x	n	n	38.5	n
COC(=O)[C@H](CC(C)C)N(Cc1ccccc1)S(=O)(=O)N(Cc1ccc(OC)cc1)[C@@H](CC(C)C)C(=O)OC	75	n	n	n	n
N#Cc1cccc(-c2ccc(C3[C@@H]4CN(S(=O)(=O)c5ccccc5F)C[C@H]3N4)cc2)c1 (stereo not given in full)	x	n	x	x	n
C[C@H](CO)N1C[C@H](C)[C@@H](CN(C)C(=O)Nc2ccccc2)Oc2ccc(NC(=O)CCC(F)(F)F)cc2CC1=O	n	n	x	x	n
CCCNc1nc(C)nc2c1cnn2CCc1ccccc1	x	x	n	x	n
Cc1ccc(S(=O)(=O)N(C)Cc2ccc(C(=O)N/N=C/c3ccc(OC(F)F)cc3OC(F)F)cc2)cc1	66	x	n	n	x
C[C@H]1CN([C@@H](C)CO)C(=O)Cc2cc(NC(=O)Nc3ccccc3)ccc2O[C@H]1CN(C)C(=O)Nc1ccc(C(F)(F)F)cc1	n	n	x	x	n
C#CC(=O)N(c1ccc(OC)cc1OC)C(C(=O)NC1CCCC1)c1cccs1 (stereo not given)	109	n	n	n	n
CN1C(=O)/C(=C\c2ccncc2)SC1=Nc1ccccc1	x	x	n	x	67
Cc1ccc2nc(-c3ccc(NS(C)(=O)=O)cc3)cc(-c3ccccc3)c2c1	x	n	n	n	n
COc1ccc(S(=O)(=O)Nc2ccc3c(c2)C(=O)N([C@@H](C)CO)C[C@H](C)[C@H](CN(C)C(=O)Nc2ccc(C(F)(F)F)cc2)O3)cc1	n	n	x	x	n
C=CCn1c(SC2CCOC2=O)nc2sc(C)c(C)c2c1=O (stereo not given)	n	x	n	n	x
C[C@H]1CN([C@@H](C)CO)C(=O)c2cccc(NC(=O)C3CCCCC3)c2O[C@H]1CN(C)Cc1ccncc1	x	n	x	x	n
O=C(NCC[C@@H]1CC[C@@H](NS(=O)(=O)c2ccccc2F)[C@@H](CO)O1)c1ccc(F)cc1	60.9[16.7 µM]	n	x	x	n
O=C(NCCc1c[nH]c2ccccc12)c1cc2sccc2n1Cc1ccccc1	n	x	x	n	x
CCCCN(C(=O)Cc1cccs1)c1nnc(-c2cccnc2)s1	n	x	99	n	n
CC(C)NC(=O)N[C@@H]1C=C[C@@H](CC(=O)N2CCCCC2)O[C@H]1CO	n	n	x	x	n
COc1ccc(CCNc2oc(-c3ccc(OC)c(OC)c3)nc2P(=O)(OC)OC)cc1OC	x	x	n	x	67.9
N#C/C(=C\c1ccc(O)c([N+](=O)[O-])c1)C(=O)NCc1ccccc1	n	n	n	47.3	n
O=[N+]([O-])c1cccc(COc2cccc(CN3CCCCC3)c2)c1	n	n	n	n	n
O=C(Nc1ccc(Cl)c(Cl)c1)OCc1cccnc1	n	x	86	n	x
C[C@H]1CCCCO[C@H](CN(C)C(=O)c2ccccc2)[C@@H](C)CN([C@@H](C)CO)C(=O)c2cc(NC(=O)Cc3ccccc3)ccc2O1	n	n	x	x	n
NS(=O)(=O)c1ccc(CNc2ccc3ccccc3n2)cc1	n	8.7	x	n	n
CC(=O)c1ccc(C(=O)N2CCCC(C(=O)c3cc(F)ccc3F)C2)s1 (stereo not given)	n	n	n	n	n
Cn1c2nc3ccccc3c-2nc2ccccc21	n	n	x	39	x
CCN1CCn2c3c(c4cc(C)ccc42)CCCC31 (stereo not given)	x	x	n	x	x
